This is an account of results in PubChem BioAssay (NCATS).

Results filed as inconclusive are left out. Values without a mark were called inactive. Active and inactive are the calls of the source. Calls come from the whole dose curve; as a rule, active = well fitted inhibition curve with a large enough effect; inconclusive = small, poorly fitted or top-dose-only effect; inactive = flat fitted curve, though single readings scatter.

Assay [1] addresses Calcium and integrin-binding protein 1 (Homo sapiens) (UniProt Q99828). As to the kind of experiment: Primary qHTS for Identification of Calcium Integrin Binding Protein 1 (CIB1) Competitor (AID 1508620).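 Note: GST tagged CIB1 binding a fluorescein labelled alphaIIb integrin peptide tracer; top concentration of the series differs between compounds.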 Put shortly:
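Fluorescence polarization competition: CIB1-GST (1 uM final) preincubated with compound 15 min at room temperature, then FITC-labeled alphaIIb peptide (100 nM final) added for another 15 min. Polarization read at Ex 480/Em 540.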
(Quantitative high-throughput screening tests each substance at several concentrations.)

The nature of assay [2]: Primary qHTS for inhibitors of nuclear receptor binding SET domain protein 2 (NSD2) in an isogenic RCH-ACV NSD2 p.E1099K mutant (9B) (AID 1645876). Note: nearly all actives have a fitted effect of over 70% in size. Note: potency is the fitted concentration of half-maximal effect.
% is set by controls: 0 for no effect and ±100 for the full control effect.

Sequence of Calcium and integrin-binding protein 1 (Homo sapiens) (Q99828 whole entry, looked up): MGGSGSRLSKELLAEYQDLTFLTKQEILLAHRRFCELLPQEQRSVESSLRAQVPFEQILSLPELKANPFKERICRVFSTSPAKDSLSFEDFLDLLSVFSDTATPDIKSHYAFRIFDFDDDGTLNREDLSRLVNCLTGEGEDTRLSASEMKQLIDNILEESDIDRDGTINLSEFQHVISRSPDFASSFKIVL

On to `C[C@@]12CC[C@@H]3[C@@](CC[C@H]4[C@@]3(C)CCC[C@@]4(C)C(=O)O)(CC1=O)C2`, for which the Potency result in assay [1] and in assay [2] was “inactive” each time.

Consider `CC(=O)O[C@H]1CC[C@@]2(C)C(CC[C@@H](C)[C@]23Cc2c(O)cc4c(c2O3)CN([C@@H](CCC(=O)O)C(=O)O)C4=O)C1(C)C` (some centres not stated), for which the Potency result in assay [1] and in assay [2] was “inactive” each time.

As to `C[C@@H]1C[C@@H](O)[C@@]23CO[C@@H](O)[C@@H]2CCC[C@@H]3[C@@]12C[C@@H](c1ccoc1)OC2=O`, the Potency result in assay [1] and in assay [2] was “inactive” each time.

Take `COc1cc([C@H]2c3cc(O)c(OC)cc3C[C@@H](CO[C@@H]3O[C@H](CO)[C@@H](O)[C@H](O)[C@H]3O)[C@@H]2CO)ccc1O`: the Potency result in assay [1] and in assay [2] was “inactive” throughout.

In the case of `CO/N=C(/C(=O)N[C@@H]1C(=O)N2C(C(=O)O)=C(Cn3ccc(=N)n3CCO)CS[C@H]12)c1csc(N)n1`, the Potency result in assay [1] and in assay [2] was “inactive” each time.

Take `COc1c2ccoc2cc2oc(CO[C@@H]3O[C@H](CO)[C@@H](O)[C@H](O)[C@H]3O)cc(=O)c12`: the Potency result in assay [1] and in assay [2] was “inactive” in each case.

In the case of `O=C(NOCC(O)CO)c1ccc(F)c(F)c1Nc1ccc(I)cc1F` (configuration not stated), the Potency result in assay [1] and in assay [2] was “inactive” each time.

As for `C[C@@H]1CCC2C(C)(C)[C@H](O)CC[C@]2(C)[C@@]12Cc1c(O)cc3c(c1O2)CN([C@@H](CCC(=O)O)C(=O)O)C3=O` (some centres not stated), the Potency result in assay [1] and in assay [2] was “inactive” each time.

Regarding `CC1(C)CCCC2(C)C1CC=C1C(=O)OC(O)C12O` (configuration not stated), the Potency result in assay [1] and in assay [2] was “inactive” in each case.

As to `Cc1nc([C@](C)(O)CO)sc1-c1cnc(N)c(O[C@H](C)c2cc(F)ccc2-n2nccn2)c1`, the Potency entry in assay [1] is “inactive”. Also, the Potency in assay [2] is 8.33 µM (active).

For `CC(=O)OC1C[C@]2(C)C(O)CC(C)=C[C@H](OC(=O)c3ccc(O)cc3)C2[C@]1(O)C(C)C` (some centres not stated), the Potency result in assay [1] and in assay [2] was “inactive” throughout.

Turning to `CC1CC[C@]2(C(=O)O)CC[C@]3(C(=O)O)C(=CCC4[C@@]5(C)CC[C@H](O[C@@H]6O[C@H](CO)[C@@H](O)[C@H](O)[C@H]6O)C(C)(C)C5CC[C@]43C)C2C1C` (some centres not stated), the Potency result in assay [1] and in assay [2] was “inactive” in each case.

Turning to `C=C(C)C(=O)O[C@H]1C[C@@](C)(O)C(=O)CC(O)/C(C)=C\[C@H]2OC(=O)C(=C)[C@H]12` (some centres not stated), the Potency entry in assay [1] is “inactive”. The Potency in assay [2] is 4.01 µM (active).

With `CC1CCC2(OC1)OC1CC3C4CC=C5CC(O)CC(O[C@@H]6OC[C@@H](O)[C@H](O)[C@H]6O)C5(C)C4CCC3(C)C1(O)C2C` (some centres not stated), the Potency entry in assay [1] and in assay [2] was “inactive” each time.

Consider `CN(C)c1ccc2c(c1)OC(N)=C(C#N)C2c1cccc(C(F)(F)F)c1` (configuration not stated), for which the Potency result in assay [1] was “inactive”. The Potency in assay [2] is 0.817 µM (active).

For the molecule `CCCC(=O)NCCc1csc(-c2ccc(Cl)cc2)n1`, the Potency result in assay [1] is “inactive”. Also, in assay [2], the Potency was 12.9 µM (active).

As to `CC(=O)N[C@@H](CCCCN)C(=O)N(C)[C@@H](CC(C)C)C(=O)N[C@H](C(=O)N(C)[C@@H](Cc1ccccc1)C(=O)N[C@H](Cc1ccccc1)C(N)=O)C(C)C`, in assay [1], the activity change, negative = inhibition was 1.59% [at 12.4 µM]. The outcome in assay [2] was “inactive [at 4.96 µM]”.

`CC1COC2(OC3CC4C5CC(O[C@@H]6O[C@H](C)[C@@H](O[C@@H]7O[C@@H](C)[C@H](O)[C@@H](O)[C@H]7O)[C@H](O)[C@H]6O)C6CC(O)CCC6(C)C5CCC4(C)C3C2C)C(O)C1` (some centres not stated): the Potency result in assay [1] and in assay [2] was “inactive” each time.

On to `CC1CC2OC3(OC2C(C)(C)O)C1C1(C)CCC24CC25CCC(O[C@@H]2OC[C@@H](O)[C@H](O)[C@H]2O)C(C)(C)C5CC=C4C1(C)C3O` (some centres not stated), for which the Potency entry in assay [1] and in assay [2] was “inactive” throughout.

Turning to `CC[C@H]1OC(=O)[C@](C)(F)C(=O)[C@H](C)[C@@H](O[C@@H]2O[C@H](C)C[C@H](N(C)C)[C@H]2O)[C@](C)(OC)C[C@@H](C)C(=O)[C@@H](C)[C@H]2N(CCCCn3cc(-c4cccc(N)c4)nn3)C(=O)O[C@]12C`, the Potency result in assay [1] is “inactive”. In addition, in assay [2], the Potency was 20.5 µM (active).

As to `Oc1ccc(CNc2ccccc2F)c2cccnc12`, the Potency entry in assay [1] was “inactive”. Besides, the Potency in assay [2] is 12.9 µM (active).

With `CCC(=O)O[C@H]1C(C)(C)[C@H]([C@@H](O)C(=O)OC)[C@]2(C)C(=O)[C@@]1(O)[C@H]1O[C@]13C1CC(=O)O[C@@H](c4ccoc4)[C@]1(C)CCC32` (some centres not stated), the Potency result in assay [1] and in assay [2] was “inactive” in each case.

`CC1(C)CC2=C3C=CC4C5(C)CCC(O)C(C)(C)C5CCC4(C)C3(C)CCC2(C)C(O)C1` (configuration not stated): the Potency entry in assay [1] and in assay [2] was “inactive” each time.

Regarding `CC(=O)OC/C=C(\C)C(CC1C(C)=C(OC(C)=O)C(=O)C2C(C)(C)C(O)CCC12C)OC(C)=O` (configuration not stated), the Potency result in assay [1] and in assay [2] was “inactive” in each case.

`O=C(Nc1ccn[nH]1)c1c(F)cccc1F`: the Potency result in assay [1] and in assay [2] was “inactive” in each case.

Turning to `CC1=C(C(=O)O)/C(=C\CO[C@@H]2O[C@H](CO)[C@@H](O)[C@H](O)[C@H]2O)C(OC(=O)/C=C\c2ccc(O)cc2)C1` (some centres not stated), the Potency result in assay [1] and in assay [2] was “inactive” in each case.
